Screens from PubChem BioAssay.
Only some compounds are listed: those with a hit (about 19% of all), similar ones and a draw of the others.
TDP1 cell CPT – qHTS for Inhibitors of human tyrosyl-DNA phosphodiesterase 1 (TDP1): qHTS in cells in presence of CPT; chicken DT40 Tdp1-/-;hTDP1 cells + 20 nM CPT, ATP luminescence, 48 h; AID 686979, 2013; 420,000 tested, 12% active; Potency, µM (top dose mostly 46.2 µM), inactives show top-dose activity change, negative = growth inhibition, most hits filed as inhibitors; further: potency means the concentration at half of the fitted maximal effect; nearly all actives have a fitted effect of over 55% in size
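Chicken DT40 Tdp1-/- cells stably complemented with human TDP1 were seeded at 400 cells/well in medium containing 20 nM camptothecin, exposed to pin-transferred compounds, and grown at 37 °C for at least 48 hr. Viability was read as ATP luminescence.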
HT1080 IDH1KD tx – qHTS for induction of synthetic lethality in tumor cells producing 2HG: qHTS for the HT-1080-IDH1KD cell line. HT-1080 IDH1 knockdown viability, ATP luminescence, 48 h. Potency, µM (series often up to 46.1 µM), without a hit: top-dose activity, negative = toxicity, actives largely listed as cytotoxic. 360,000 tested, 2% active;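 further: potency means the concentration at half of the fitted maximal effect; 0% = DMSO wells and -100% = cell-free medium wells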
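Viability of IDH1-knockdown HT-1080 fibrosarcoma cells was assessed by CellTiter-Glo after 48 h at 37 °C with titrated compound; concentration-effect curves were classified by fit quality and response size.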
IL-1B inflam inh – qHTS for Inhibitors of Inflammasome Signaling: IL-1-beta AlphaLISA Primary Screen; AID 743279, 2014; activity change, % at 57.5 µM; 360,000 tested, 4.7% active; THP-1 LPS/ATP IL-1B secretion, AlphaLISA, 16 h; active compounds read low; in the data active means activity change below about -50%; inconclusive means mostly about -30% to -49%
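Secreted IL-1B measured by AlphaLISA bead assay after 16 h compound exposure of THP-1 cells; compounds (final up to 57.5 uM) added 1 h before LPS (250 ng/mL) and ATP (1.25 mM) stimulation; lower signal means less secretion.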
DT40 TDP1 no CPT – qHTS for Inhibitors of human tyrosyl-DNA phosphodiesterase 1 (TDP1): qHTS in cells in absence of CPT | DT40 Tdp1-/- hTDP1 cells, no CPT, ATP luminescence, 48 h | Potency, µM (titrated, usually from 46.2 µM), for the others: at the top dose activity change, negative = growth inhibition, hits mostly inhibitors | 420,000 tested, 15% active | AID 686978, 2013; further: potency means the concentration at half of the fitted maximal effect; nearly all actives have a fitted effect of over 55% in size
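Compound effects on proliferation are scored in DT40 Tdp1-/-;hTDP1 cells in the absence of CPT. ATP levels (CellTiter-Glo luminescence) are recorded after a ≥48 hr, 37 °C incubation.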
HT1080NT lethal – qHTS for induction of synthetic lethality in tumor cells producing 2HG: qHTS for the HT-1080-NT fibrosarcoma cell line; HT-1080-NT fibrosarcoma viability, CellTiter-Glo ATP luminescence, 48 h; Potency, µM (titrated, usually from 46.1 µM), without a hit: top-dose activity, negative = less viability, actives largely listed as cytotoxic; 360,000 tested, 1.6% active;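 further: NT is the 2HG producing partner of a matched IDH1 knockdown line; potency means the concentration at half of the fitted maximal effect; 0% = DMSO-treated cells and -100% = media-only wells without cells; nearly all actives have a fitted effect of over 55% in size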
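A 48-hour cytotoxicity screen used HT-1080-NT cells plated 2 hours before compound delivery. ATP-based CellTiter-Glo luminescence measured viability, normalized to DMSO and no-cell controls.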
An asterisk follows results filed as active; i = inactive; ? = inconclusive; · = not tested or not shown; [ ] = another dose, or the depositor's remark. Unless noted, the call rests on the fitted dose curve; in most records, active means well fitted curve in the direction sought with a large enough effect; inconclusive means small, poorly fitted or top-dose-only effect, or another doubt; inactive means no such curve, though single readings can be large; an effect the other way counts as inactive or inconclusive. Unless noted, on the % scale 0 is the no-effect control and ±100 the full control effect.

SMILES	TDP1 cell CPT	HT1080 IDH1KD tx	IL-1B inflam inh	DT40 TDP1 no CPT	HT1080NT lethal
O=c1c2ccccc2oc2cc(-c3ccc4[nH]ccc4c3)ccc12	1.8µM*	3.7µM*	35	2.1µM*	?
Cc1ccccc1-c1cnc(C(O)c2ccc(-c3ccccc3)cc2)[nH]1 (stereo not drawn)	?	?	10	?	?
CNC(=O)[C@H](Cc1c[nH]c2ccccc12)NC(=O)[C@@H](CC(=O)NO)CC(C)C	22µM*	·	·	31µM*	·
O=C(CN1CCN(c2ccccn2)CC1)Nc1ccc([N+](=O)[O-])cc1C(=O)Nc1ccccc1F	23µM*	-7%	-2	7.3µM*	-8%
CCN(C(=O)c1ccc(S(=O)(=O)N(C)C)cc1)C(C)C(=O)Nc1ccc(C)cc1 (stereo not drawn)	-8%	-1%	14	-40%	-12%
CCc1ccc(C(C)(O)C(CN2CCOCC2)c2ccccc2)cc1 (stereo not drawn)	21µM*	-14%	-3	21µM*	-5%
Cn1c(=O)c2cc(NC(=O)CCc3cccc(Cl)c3)ccc2n1Cc1cccc(C(F)(F)F)c1	-20%	9%	55	-24%	28%
CC1CCc2nc3ccc(S(=O)(=O)N4CCC(C(=O)NC(C)c5ccccc5)CC4)cc3c(C(=O)O)c2C1 (stereo not drawn)	6%	1%	36	16%	5%
Cc1cc(C(=O)NNC(=O)[C@H](C)NC(=O)c2ccc(Br)cc2)c(C)o1	-16%	-4%	0	2%	-4%
c1ccc(CN2CCN(c3ncccn3)CC2)cc1	6%	13%	-4	3%	16%
O=C(Cn1ncc2c([nH]c3ccccc32)c1=O)NCC1CCN(Cc2ccccc2F)CC1	-17%	9%	0	-2%	12%
O=C(CNc1cccc(S(=O)(=O)N2CCCC2)c1)Nc1cccc(C(F)(F)F)c1	10µM*	-22%	0	12µM*	-3%
CSCc1c(C(=O)NCCc2ccccn2)oc2ccccc12	6%	7%	-9	-26%	10%
COC(=O)c1cc2oc3ccccc3c2n1CC(=O)Nc1ccc(C)cc1C	?	·	·	-3%	·
COc1ccc(C)cc1NC(=O)N1CCCc2ccccc21	?	17%	-9	23µM*	-2%
COc1cc2nc(N3CCN(C)CC3)nc(NC3CC3)c2cc1OC	11µM*	-12%	·	10µM*	-9%
CCCNC(=O)C1(C)CCN(CCOc2ccc(Cl)cc2)C1 (stereo not drawn)	-27%	-1%	-8	-22%	-6%
Cc1cc(/C=C2\SC(N)=NC2=O)c(C)n1-c1ccc(F)cc1	-17%	0%	20	?	3%
COc1ccccc1-c1csc(C(O)c2ccccc2)n1 (stereo not drawn)	23µM*	10%	-4	?	28%
CC(=O)Nc1nonc1-c1nnc(SCc2cccc(Br)c2)n1C	16µM*	·	·	18µM*	·
CCN1C(=O)[C@H]2[C@@H](c3ccc(-c4ccc(Cl)c(Cl)c4)cc3)N[C@@](C)(C(=O)OC)[C@H]2C1=O	8.2µM*	0%	-25	8.2µM*	-9%
O=C(c1ccc2c(=O)n(C3CCCC3)c(=S)[nH]c2c1)N1CCc2ccccc21	12µM*	-6%	0	21µM*	-7%
CC(=O)N1c2ccc(S(=O)(=O)N3CCC(C(=O)NCc4ccc(Cl)cc4)CC3)cc2CC1C (stereo not drawn)	18µM*	-3%	5	?	-23%
CCCCn1c(O)c(N=Nc2ccccc2O)c2ccccc21	23µM*	-8%	-2	?	-14%
COc1ccc2cc(CNCc3nonc3C)c(N3CCCC(CO)C3)nc2c1 (stereo not drawn)	15%[9.04 µM]	·	·	-13%	·
SMILES	TDP1 cell CPT	HT1080 IDH1KD tx	IL-1B inflam inh	DT40 TDP1 no CPT	HT1080NT lethal
COc1c(OC(C)=O)ccc(/C=C/c2ccc3cccc(OCc4ccccc4)c3n2)c1[N+](=O)[O-]	15µM*	?	-50*	15µM*	?
Cc1nsc(Nc2ccc([N+](=O)[O-])cc2)c1C#N	2.6µM*	-25%	13	2.3µM*	-21%
COc1ccc(-n2c(C)c(C(C)=O)c3cc(OC(=O)COc4ccccc4)ccc32)cc1	6.5µM*	·	·	7.3µM*	·
O=C(Nc1ccc(-c2csnn2)cc1)C1CC1	?	18%	·	?	13%
COc1ccc(CNc2ccc3c(c2)ncn3C)cc1OC	?	16µM*	34	?	16µM*
CCN(C[C@H]1N[C@@](Cc2ccccc2)(C(=O)OC)[C@H]2C(=O)N(Cc3ccccc3)C(=O)[C@@H]12)C(=O)Nc1ccc(C(F)(F)F)cc1	2.6µM*	-20%	?	3.7µM*	-22%
COc1ccc(-c2noc(N3CCC(C(=O)NCCCN4CC(C)CC(C)C4)CC3)n2)cc1 (stereo not drawn)	3.7µM*	29%	-13	?	-7%
Cc1ccc(N=N/C(=C\O)C(=O)c2ccncc2)cc1	?	16µM*	-7	?	26µM*
Cn1c(=O)c2cc(NC(=O)CCc3ccc4c(c3)OCO4)ccc2n1Cc1ccc(F)cc1	16µM*	?	?	?	-5%
CCOC(=O)CSc1nnc(NC(=O)CN2CCCCC2)s1	?	11%	3	?	26%
CCN(CC)S(=O)(=O)c1ccc(C(=O)NC(=S)N2CCCCC2C)cc1 (stereo not drawn)	?	1%	-5	16µM*	-11%
CC(=O)N(CCCNC(=O)c1ccccc1)C(=O)c1ccccc1	0%	-6%	44	-6%	0%
Cc1ccc(C(=O)Nc2ccc(SC(F)F)cc2)s1	?	-16%	-59*	?	-3%
CCCOc1ccc(CCC(=O)N/N=C/c2ccc([N+](=O)[O-])o2)cc1	16µM*	-19%	-3	-98%	-19%
Cc1ccc(Cl)cc1N1CCN(C(=O)c2cc(S(=O)(=O)N3CCCCC3)cn2C)CC1	13µM*	·	·	21µM*	·
